{"source": "PubChem BioAssay AID1460", "about": "(National Center for Advancing Translational Sciences (NCATS), 2008)", "note": "Hit rate of the full screen: of about 270,000 compounds, about 5,800 (2.1%) were called active. Where a call stands in place of a potency, no number is given. Not shown: some 16% with an inconclusive outcome. Calls come from the whole dose curve; as a rule, active = well fitted inhibition curve with a large enough effect; inconclusive = small, poorly fitted or top-dose-only effect; inactive = flat fitted curve, though single readings scatter. For the sample, actives were picked, then their nearest neighbours and some compounds at random. Potency is the fitted concentration of half-maximal effect."}
{"molecular_target": "Microtubule-associated protein tau (Homo sapiens) (UniProt P10636)", "sequence (P10636 561-689 P618L limits assumed)": "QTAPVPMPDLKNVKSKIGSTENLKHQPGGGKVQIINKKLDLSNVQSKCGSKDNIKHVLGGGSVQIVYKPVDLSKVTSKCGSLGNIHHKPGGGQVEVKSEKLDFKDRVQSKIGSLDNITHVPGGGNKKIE", "test": "qHTS for Inhibitors of Tau Fibril Formation, Thioflavin T Binding; note: nearly all actives have a fitted effect of over 55% in size", "conditions": "recombinant tau K18 P301L (four-repeat tau fragment), heparin-induced fibrillization, ThT fluorescence; series mostly up to 57.4 µM", "summary_of_the_method": "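K18 P301L tau (15 uM + 0.24 uM Alexa 594-tagged), heparin 20 uM, NaOAc pH 7, 6 h 37 C; ThT 30 uM, 1 h RT, ex 450/em 510 nm.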"}
{"smiles": "Clc1ccc(CN2CCN(/N=C/c3cccnc3)CC2)cc1", "Potency": "inactive"}
{"smiles": "CCCCc1nc(NCc2ccccc2)c(C#N)c2c1CCCC2", "Potency": "inactive"}
{"smiles": "Cc1ccc(CNS(=O)(=O)c2ccc(-c3cc(C(F)(F)F)on3)s2)cc1", "Potency": "inactive"}
{"smiles": "Cc1ccc(CN2CCC(CNC(=O)c3cnn(-c4ccccc4Cl)c3C3CCN(C(=O)OC(C)(C)C)CC3)CC2)cc1", "Potency": "inactive"}
{"smiles": "c1ccc(-n2nnnc2N2CCOCC2)cc1", "Potency": "inactive"}
{"smiles": "CCc1cnc2c(c1SCC(=O)N1CCC(C)CC1)c(=O)n(C)c(=O)n2C", "Potency": "inactive"}
{"smiles": "Oc1c(C=Nc2cccc3nsnc23)ccc2ccccc12", "Potency": "2.24 µM (active)"}
{"smiles": "CCc1cccc(NC(=O)Cn2nc(CC)n3c(cc4cc(C)ccc43)c2=O)c1", "Potency": "inactive"}
{"smiles": "COC(=O)c1cc(S(=O)(=O)N2CCN(c3cc(Cl)ccc3C)CC2)c[nH]1", "Potency": "inactive"}
{"smiles": "COc1ccccc1OCCNc1cc(N2CCOCC2)ccc1[N+](=O)[O-]", "Potency": "14.1 µM (active)"}
{"smiles": "CC1CCN(S(=O)(=O)c2ccc3c(c2)N(CC(=O)NCCc2ccccc2)C(=O)CO3)CC1", "Potency": "inactive"}
{"smiles": "CCOC(=O)c1c(C)[nH]c(C)c1S(=O)(=O)N1CCCC(C(=O)NCc2ccccc2Cl)C1", "note": "(centres undefined)", "Potency": "inactive"}
{"smiles": "CC(=O)c1ccc(NC(=O)c2nc(-c3ccc(C)cc3)n3c2CCCCC3)cc1", "Potency": "inactive"}
{"smiles": "COc1cc(NC(=O)c2cc(C3CC3)nc3c2c(C)nn3-c2ccccc2)cc(OC)c1", "Potency": "inactive"}
{"smiles": "COC(=O)c1cc2occc2n1Cc1nc(-c2ccc(C)cc2)oc1C", "Potency": "inactive"}
{"smiles": "C/C(=N\\NC(=O)c1ccc(C)cc1)C1C(=O)c2ccccc2C1=O", "Potency": "5.01 µM (active)"}
{"smiles": "Cc1ccc(NC(=O)C(=O)NCC(c2cccnc2)N2CCOCC2)cc1", "note": "(centres undefined)", "Potency": "inactive"}
{"smiles": "Cc1c(Cl)cccc1-c1ccc(CNCCCSc2nnnn2C)o1", "Potency": "inactive"}
{"smiles": "CCc1ccc(S(=O)(=O)n2ccnc2)cc1", "Potency": "inactive"}
{"smiles": "Cc1ccc(/C=C(\\C#N)C(=O)Nc2cccc3ncccc23)o1", "Potency": "14.1 µM (active)"}
{"smiles": "Cc1nc2ccccc2nc1N/N=C/c1ccc(O)cc1O", "Potency": "14.1 µM (active)"}
{"smiles": "COc1ccccc1Cc1nc2ccccc2nc1SCC(=O)N1CCCc2ccccc21", "Potency": "inactive"}
{"smiles": "CCc1ccc(NC(=O)c2cc(S(=O)(=O)N3CCCC(C)C3)cn2C)cc1", "note": "(centres undefined)", "Potency": "inactive"}
{"smiles": "C=CCNc1scc(-c2ccccc2)[n+]1CC=C", "Potency": "inactive"}
{"smiles": "CCCC(=O)Nc1ccc(C(=O)N/N=C/c2ccc[nH]2)cc1", "Potency": "15.8 µM (active)"}
{"smiles": "CCc1nnc(NC(=O)c2cccc(S(=O)(=O)N(C)c3ccc(OC)cc3)c2)s1", "Potency": "inactive"}
{"smiles": "Cc1ccc(C)c(CNC(=O)c2cc3ccccn3n2)c1", "Potency": "inactive"}
{"smiles": "Cc1ccc(NS(=O)(=O)c2ccc(N/N=C/c3ccccc3OCC(=O)O)c([N+](=O)[O-])c2)c(C)c1", "Potency": "12.6 µM (active)"}
{"smiles": "O=C(Nc1ccon1)c1sc2ccccc2c1Cl", "Potency": "inactive"}
